# Laboratory results: the supplement of paper PMC8728848
# The full list was thinned out, with the strongest signals kept by preference.
# B1: SrpA (Streptococcus sanguis) (protein)
# chain: SSKSESTVNSQSASSETNRSSTNNGSTSSSSETARVRKRRATDTTPPTITVPSDIIAYRGEEFEFYFEITDDSGQVKNIELSTFGKPLGLNWLEYSEDNFNVPGNATSDNPLRVRVHGTVPLNEPIPADKNRAQFTRTIRAWDAAGNVSSNITFVIKYRAQTDKYNPADPTITYVDRLSSLSPSEKNAVEAAVRAANPQIPAAARITVSANGTVTITYPDSSTDTITANRVVKDLASSRSALT
# B2: FedF (Escherichia coli), Q47212 (protein)
# chain: MRLKYILIIPLLLISLSVFASTLQVDKSVSYDWINSSASSAQVTGTLLGTGKTNTTQMPALYTWQHQIYNVNFIPSSSGTLTCQAGTILVWKNGRETQYALECRVSIHHSSGSINESQWGQQSQVGFGTACGNKKCRFTGFEISLRIPPNAQTYPLSSGDLKGSFSLTNKEVNWSASIYVPAIAKSYRLDTSITLPDTVNLKQNQATPVYYTFSAPSVSNTITGIPNQNDMPSSNVKLTIGPIQSKTTALYVQPDATGSWYDLSKSITMTVVKSSMLNFKGINAKPGNVTLSVPIVFEIQ
# Tests used:
# Assay in all cases: glycan array binding signal (z-score within array); higher = stronger binding
# Conditions in all cases: glycan notation: IUPAC condensed, linker removed
# [1] = biological target: Fuc(a1-2)Gal(b1-4)GlcNAc(b1-3)Gal(b1-4)GlcNAc
# How it was run: (§1)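 Glycan array data were curated from 3228 arrays in the Consortium for Functional Glycomics database and kept only where the protein sequence was available. Glycan names were converted to IUPAC-condensed notation, and columns mapping to the same glycan were averaged. The binding signal is a within-array Z-score, averaged across arrays of the same protein sequence at different concentrations or buffers and across linkers. Negative Z-scores can be read as non-binding.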
# [2] = biological target: Fuc(a1-2)Gal(b1-4)GlcNAc(b1-3)Gal(b1-4)GlcNAc(b1-3)Gal(b1-4)GlcNAc
# How it was run: as §1
# Fuc(a1-2)[Gal(a1-3)]Gal = biological target: Fuc(a1-2)[Gal(a1-3)]Gal
# How it was run: as §1
# [3] = biological target: Fuc(a1-3)[Gal(b1-4)]GlcNAc(b1-3)Gal(b1-3)[Fuc(a1-4)]GlcNAc
# How it was run: as §1
# [4] = biological target: Fuc(a1-3)[GalNAc(b1-4)]GlcNAc
# How it was run: as §1
# Gal(a1-3)Gal(b1-4)Glc = biological target: Gal(a1-3)Gal(b1-4)Glc
# How it was run: as §1
# Gal(a1-3)GalNAc = biological target: Gal(a1-3)GalNAc
# How it was run: as §1
# [5] = biological target: Gal(b1-3)GalNAc(b1-4)[Neu5Ac(a2-3)]Gal(b1-4)Glc
# How it was run: as §1
# [6] = biological target: Gal(b1-4)GlcNAc(b1-6)GalNAc
# How it was run: as §1
# Gal3S(b1-3)GlcNAc = biological target: Gal3S(b1-3)GlcNAc
# How it was run: as §1
# [7] = biological target: GalNAc(b1-3)Gal(a1-4)Gal(b1-4)GlcNAc
# How it was run: as §1
# [8] = biological target: GlcNAc(b1-3)Gal(b1-3)GalNAc
# How it was run: as §1
# [9] = biological target: GlcNAc(b1-3)Gal(b1-4)GlcNAc
# How it was run: as §1
# [10] = biological target: GlcNAc(b1-3)[GlcNAc(b1-4)][GlcNAc(b1-6)]GlcNAc
# How it was run: as §1
# Kdn(a2-3)Gal(b1-3)GlcNAc = biological target: Kdn(a2-3)Gal(b1-3)GlcNAc
# How it was run: as §1
# [11] = biological target: Man(a1-2)Man(a1-3)[Man(a1-2)Man(a1-6)]Man
# How it was run: as §1
# [12] = biological target: Man(a1-2)Man(a1-3)[Man(a1-2)Man(a1-6)]Man(a1-6)[Man(a1-2)Man(a1-2)Man(a1-3)]Man(b1-4)GlcNAc(b1-4)GlcNAc
# How it was run: as §1
# [13] = biological target: Man(a1-3)[Man(a1-6)]Man(a1-6)[Man(a1-3)]Man(b1-4)GlcNAc(b1-4)GlcNAc
# How it was run: as §1
# [14] = biological target: Man(a1-3)[Man(a1-6)]Man(b1-4)GlcNAc(b1-4)GlcNAc
# How it was run: as §1
# [15] = biological target: Neu5Ac(a2-3)Gal(b1-3)GalNAc(b1-4)[Neu5Ac(a2-3)]Gal(b1-4)Glc
# How it was run: as §1
# [16] = biological target: Neu5Ac(a2-3)[Neu5Ac(a2-6)]GalNAc
# How it was run: as §1
# Neu5Ac(a2-6)GalNAc = biological target: Neu5Ac(a2-6)GalNAc
# How it was run: as §1
# [17] = biological target: Neu5Ac(a2-8)Neu5Ac(a2-8)Neu5Ac
# How it was run: as §1
# [18] = biological target: Neu5Ac(a2-8)Neu5Ac(a2-8)Neu5Ac(a2-3)[GalNAc(b1-4)]Gal(b1-4)Glc
# How it was run: as §1
# [19] = biological target: Neu5Ac(a2-8)Neu5Ac(a2-8)Neu5Ac(a2-8)Neu5Ac(a2-3)[GalNAc(b1-4)]Gal(b1-4)Glc
# How it was run: as §1
# [20] = biological target: Neu5Gc(a2-3)Gal(b1-4)GlcNAc
# How it was run: as §1
# [21] = biological target: Fuc(a1-2)Gal(b1-4)[Fuc(a1-3)]GlcNAc(b1-3)Gal(b1-4)[Fuc(a1-3)]GlcNAc
# How it was run: as §1
# [22] = biological target: Fuc(a1-2)[Gal(a1-3)]Gal(b1-4)[Fuc(a1-3)]GlcNAc
# How it was run: as §1
# [23] = biological target: Fuc(a1-3)[Gal(b1-4)]GlcNAc(b1-2)Man(a1-3)[Fuc(a1-3)[Gal(b1-4)]GlcNAc(b1-2)Man(a1-6)]Man(b1-4)GlcNAc(b1-4)[Fuc(a1-6)]GlcNAc
# How it was run: as §1
# [24] = biological target: Gal(a1-3)Gal(b1-4)[Fuc(a1-3)]GlcNAc(b1-2)Man(a1-3)[Gal(a1-3)Gal(b1-4)[Fuc(a1-3)]GlcNAc(b1-2)Man(a1-6)]Man(b1-4)GlcNAc(b1-4)GlcNAc
# How it was run: as §1
# Gal(a1-6)Glc = biological target: Gal(a1-6)Glc
# How it was run: as §1
# Gal(b1-3)Gal(b1-4)GlcNAc = biological target: Gal(b1-3)Gal(b1-4)GlcNAc
# How it was run: as §1
# Gal(b1-3)GalNAc = biological target: Gal(b1-3)GalNAc
# How it was run: as §1
# [25] = biological target: Gal(b1-3)GalNAc(a1-3)[Fuc(a1-2)]Gal(b1-4)GlcNAc
# How it was run: as §1
# [26] = biological target: Gal(b1-3)GlcNAc(b1-2)Man(a1-3)[Gal(b1-3)GlcNAc(b1-2)Man(a1-6)]Man(b1-4)GlcNAc(b1-4)[Fuc(a1-6)]GlcNAc
# How it was run: as §1
# [27] = biological target: Gal(b1-3)[Fuc(a1-4)]GlcNAc(b1-3)Gal(b1-4)[Fuc(a1-3)]GlcNAc
# How it was run: as §1
# [28] = biological target: Gal(b1-4)GlcNAc(b1-2)Man(a1-6)Man(b1-4)GlcNAc(b1-4)GlcNAc
# How it was run: as §1
# Gal3S(b1-4)Glc6S = biological target: Gal3S(b1-4)Glc6S
# How it was run: as §1
# Gal3S(b1-4)GlcNAc6S = biological target: Gal3S(b1-4)GlcNAc6S
# How it was run: as §1
# Gal3S6S(b1-4)GlcNAc6S = biological target: Gal3S6S(b1-4)GlcNAc6S
# How it was run: as §1
# Gal6S(b1-4)GlcNAc = biological target: Gal6S(b1-4)GlcNAc
# How it was run: as §1
# [29] = biological target: GlcNAc(a1-4)Gal(b1-4)GlcNAc(b1-3)Gal(b1-4)GlcNAc
# How it was run: as §1
# [30] = biological target: GlcNAc(b1-2)Man(a1-3)[GlcNAc(b1-2)Man(a1-6)]Man(b1-4)GlcNAc(b1-4)[Fuc(a1-6)]GlcNAc
# How it was run: as §1
# [31] = biological target: GlcNAc(b1-3)[GlcNAc(b1-6)]GalNAc
# How it was run: as §1
# [32] = biological target: GlcNAc(b1-4)GlcNAc(b1-4)GlcNAc(b1-4)GlcNAc(b1-4)GlcNAc
# How it was run: as §1
# GlcNAc3Prop(b1-4)GlcNAc = biological target: GlcNAc3Prop(b1-4)GlcNAc
# How it was run: as §1
# Man(a1-6)Man = biological target: Man(a1-6)Man
# How it was run: as §1
# [33] = biological target: Neu5Ac(a2-3)Gal(b1-4)GlcNAc(b1-3)Gal(b1-4)[Fuc(a1-3)]GlcNAc
# How it was run: as §1
binder,measurement,setting,value
B1,glycan array binding signal (z-score),[1],-0.109
same,glycan array binding signal (z-score),[2],2.25
same,glycan array binding signal (z-score),Fuc(a1-2)[Gal(a1-3)]Gal,0.762
same,glycan array binding signal (z-score),[3],-0.157
same,glycan array binding signal (z-score),[4],-0.159
same,glycan array binding signal (z-score),Gal(a1-3)Gal(b1-4)Glc,0.291
same,glycan array binding signal (z-score),Gal(a1-3)GalNAc,-0.317
same,glycan array binding signal (z-score),[5],-0.532
same,glycan array binding signal (z-score),[6],-0.04
same,glycan array binding signal (z-score),Gal3S(b1-3)GlcNAc,0.646
same,glycan array binding signal (z-score),[7],-0.265
same,glycan array binding signal (z-score),[8],1.6
same,glycan array binding signal (z-score),[9],-0.543
same,glycan array binding signal (z-score),[10],-0.657
same,glycan array binding signal (z-score),Kdn(a2-3)Gal(b1-3)GlcNAc,0.272
same,glycan array binding signal (z-score),[11],-0.848
same,glycan array binding signal (z-score),[12],-0.332
same,glycan array binding signal (z-score),[13],1.57
same,glycan array binding signal (z-score),[14],-0.474
same,glycan array binding signal (z-score),[15],-0.383
same,glycan array binding signal (z-score),[16],-0.566
same,glycan array binding signal (z-score),Neu5Ac(a2-6)GalNAc,5.01
same,glycan array binding signal (z-score),[17],-0.629
same,glycan array binding signal (z-score),[18],-0.901
same,glycan array binding signal (z-score),[19],2.24
same,glycan array binding signal (z-score),[20],-0.45
B2,glycan array binding signal (z-score),[1],-0.446
same,glycan array binding signal (z-score),[21],-0.053
same,glycan array binding signal (z-score),[22],0.755
same,glycan array binding signal (z-score),[23],-0.17
same,glycan array binding signal (z-score),[24],-0.084
same,glycan array binding signal (z-score),Gal(a1-3)GalNAc,-0.219
same,glycan array binding signal (z-score),Gal(a1-6)Glc,0.241
same,glycan array binding signal (z-score),Gal(b1-3)Gal(b1-4)GlcNAc,-0.144
same,glycan array binding signal (z-score),Gal(b1-3)GalNAc,-0.092
same,glycan array binding signal (z-score),[25],-0.088
same,glycan array binding signal (z-score),[26],0.741
same,glycan array binding signal (z-score),[27],-0.274
same,glycan array binding signal (z-score),[28],0.184
same,glycan array binding signal (z-score),Gal3S(b1-4)Glc6S,1.04
same,glycan array binding signal (z-score),Gal3S(b1-4)GlcNAc6S,0.729
same,glycan array binding signal (z-score),Gal3S6S(b1-4)GlcNAc6S,1.97
same,glycan array binding signal (z-score),Gal6S(b1-4)GlcNAc,0.402
same,glycan array binding signal (z-score),[29],0.918
same,glycan array binding signal (z-score),[30],1.99
same,glycan array binding signal (z-score),[31],-0.248
same,glycan array binding signal (z-score),[32],-0.269
same,glycan array binding signal (z-score),GlcNAc3Prop(b1-4)GlcNAc,13.7
same,glycan array binding signal (z-score),[11],0.257
same,glycan array binding signal (z-score),Man(a1-6)Man,-0.145
same,glycan array binding signal (z-score),[33],-0.292
same,glycan array binding signal (z-score),[20],-0.223
